Experimental data reported in PubChem BioAssay.
Calls of active or inactive are those of the source.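 How the source made its calls, unless noted: active means inhibition above 20% together with a positive visual image hit; inconclusive means visual image hit but inhibition not above 20%; inactive means no visual image hit.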

Key:
[1] = inhibitors of TNFa-induced NFkB p65 translocation, primary screen, imaging, HUVEC, MLSMR starter and 10KST1 sets (AID 438); settings: HUVEC TNFa-induced p65 nuclear translocation; cell count: measured here: nuclei count (cytotoxicity indicator), at 2.08 µM; inhibition: at 2 µM, stronger effect = higher value, 0% TNFa-plus-vehicle, 100% no-TNFa wells;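 further: compound added about 3h40 before a 20 min TNFalpha stimulation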;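 on inhibition: signal is the nuclear over cytoplasmic p65 intensity ratio per well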
[2] = reduction of polyQ htt aggregates in cells – imaging, exon1htt(103Q)mCFP cells, high-content imaging, primary screen (AID 483;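 active means visual image review flags a hit and inhibition of aggregation exceeds 20%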;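 further: compound exposure lasted 3 days before fixation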;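 on nuclei count: percent of the per-plate median nuclei count of sample wells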); settings: exon1htt(103Q)mCFP cell line, aggregate imaging, at 2 µM; inhibition of aggregation: stronger effect = higher value; nuclei count: measured here: cell count, toxicity
[3] = endothelial E-selectin expression blockers – imaging, HUVEC, immunofluorescence, MLSMR starter and 10KST1 sets, primary screen (AID 487;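 active means visually confirmed hit in the image check and inhibition above 20%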;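 on inhibition: signal is fraction of cell area covered by stained E-selectin grains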;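 on nuclei count: 100% = median nuclei count of all wells on the same plate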); settings: HUVEC TNFalpha-induced E-selectin immunofluorescence imaging, at 2 µM; inhibition: stronger effect = higher value; nuclei count: measured here: cell number, toxicity
[4] = molecular target: Voltage-gated potassium channel subunit beta-2 (Rattus norvegicus) (UniProt P62483); assay: inhibitors of rat Kvbeta2 reductase activity – biochemical, NADPH fluorescence, primary screen (AID 622;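 active means fluorescence slope higher than the sample average by over 3 SD, cut at about -0.22 in these data, passing the limit was not always enough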;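 further: slope of raw intensity against log time taken from 70 to 1610 s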); settings: recombinant KvBeta, 4-cyanobenzaldehyde reduction, at 10 µM, stronger effect = higher value
[5] = molecular target: Voltage-gated potassium channel subunit beta-2 (Rattus norvegicus) (UniProt P62483); assay: enhancers of rat Kvbeta2 NADPH turnover – biochemical, NADPH fluorescence, primary screen (AID 623;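 active means NADPH fluorescence slope more negative than the mean of all samples by about 3 SD, 99.7% confidence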;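 further: fluorescence intensity change per second fitted from 20 to 320 s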); settings: Recombinant KvBeta, NADPH fluorescence decrease slope, 10 min; at 10 µM; stronger effect = lower value
[6] = molecular target: Muscarinic acetylcholine receptor M4 (Homo sapiens) (UniProt P08173); assay: M4-linked GIRK flux change, two-sided – cell-based, HEK293 M4/GIRK, thallium flux, BTC-AM, M4 allosteric agonist project, primary screen (AID 625;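 active means fluorescence slope after compound addition differing from the mean of all tested samples at 99.7% confidence, mostly higher but some lower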;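 further: thallium influx through GIRK channels coupled to M4 in HEK293 cells with BTC-AM dye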); settings: at 10 µM, actives lie on both sides
[7] = blockers of RIG-like receptor reporter activation – cell-based, Sendai virus stimulus, luciferase, 10K MLSCN set, TLR/RLR signaling modifier project, primary screen (AID 602276;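 active means inhibition at or above 50% at 10 µM; inactive means inhibition below 50%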;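 further: firefly luciferase from ISG56 promoter only with Renilla not read in this screen; 0% = Sendai virus plus DMSO and 100% = medium plus DMSO without virus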); settings: HEK293 RL24 IRF3 luciferase reporter, at 10 µM, stronger effect = higher value
[8] = TLR3 IRF3 reporter activation blockers – cell-based, poly I:C stimulus, luciferase, 10K MLSCN set, primary screen (AID 602277;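 active means inhibition of the reporter signal at or above 50%; inactive means inhibition below 50%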); settings: HEK293-TLR3 RL24 IRF3 luciferase reporter, at 10 µM, stronger effect = higher value
[9] = Primary imaging screen for DUSP6 inhibitors that restore phospho-Erk in transfected HeLa cells, chemical complementation (AID 609;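 active means compounds giving at least 50% inhibition in the cell-based MKP-3 phosphatase rescue imaging test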;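 on inhibition: phospho-Erk level distribution per well compared with pooled transfected vehicle control wells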); settings: HeLa MKP-3 transfected, phospho-Erk imaging KS statistic, at 10 µM, cells stimulated with TPA for 15 min
[10] = molecular target: Dual specificity protein phosphatase 6 (Homo sapiens) (UniProt Q16828); assay: as above; settings: HeLa MKP-3 transfected, phospho-Erk imaging KS statistic; at 10 µM; stronger effect = higher value; cells stimulated with TPA for 15 min
[11] = molecular target: Alpha-2C adrenergic receptor (Homo sapiens) (UniProt P18825); assay: compounds altering alpha2C-coupled GIRK flux – cell-based, HEK293 alpha2C/GIRK1/2, thallium flux, primary screen (AID 624;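 active means fluorescence slope after compound addition differing from the mean of all screened samples at 99.7% confidence, in either direction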;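 further: slope of fluorescence ratio to pre-addition baseline per second over 15 to 24 s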); settings: thallium flux BTC fluorescence, at 10 µM, actives lie on both sides
Sequence of Alpha-2C adrenergic receptor (Homo sapiens) (P18825 whole entry, looked up): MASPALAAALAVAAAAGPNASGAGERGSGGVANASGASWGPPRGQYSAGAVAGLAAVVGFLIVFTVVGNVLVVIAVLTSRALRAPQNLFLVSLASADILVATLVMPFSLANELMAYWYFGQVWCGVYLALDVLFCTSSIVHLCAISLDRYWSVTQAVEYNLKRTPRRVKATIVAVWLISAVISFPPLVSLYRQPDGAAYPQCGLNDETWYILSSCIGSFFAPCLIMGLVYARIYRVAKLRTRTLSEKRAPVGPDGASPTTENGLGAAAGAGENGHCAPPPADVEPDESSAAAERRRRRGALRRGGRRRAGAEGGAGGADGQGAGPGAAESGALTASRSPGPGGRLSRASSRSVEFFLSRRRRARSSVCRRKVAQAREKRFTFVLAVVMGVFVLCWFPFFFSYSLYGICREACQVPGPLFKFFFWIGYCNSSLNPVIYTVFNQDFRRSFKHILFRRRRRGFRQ

Sequence of Voltage-gated potassium channel subunit beta-2 (Rattus norvegicus) (P62483 whole entry, looked up): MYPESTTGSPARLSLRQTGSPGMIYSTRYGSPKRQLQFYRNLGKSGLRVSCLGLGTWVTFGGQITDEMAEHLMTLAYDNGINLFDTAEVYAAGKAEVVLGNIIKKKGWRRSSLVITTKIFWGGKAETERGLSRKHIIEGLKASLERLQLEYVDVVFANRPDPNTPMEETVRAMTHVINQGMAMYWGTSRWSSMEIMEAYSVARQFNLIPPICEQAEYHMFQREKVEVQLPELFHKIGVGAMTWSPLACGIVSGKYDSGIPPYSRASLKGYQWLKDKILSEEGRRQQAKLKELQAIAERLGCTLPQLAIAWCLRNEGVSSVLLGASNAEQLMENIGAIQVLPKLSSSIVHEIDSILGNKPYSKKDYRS
Sequence of Muscarinic acetylcholine receptor M4 (Homo sapiens) (P08173 whole entry, looked up): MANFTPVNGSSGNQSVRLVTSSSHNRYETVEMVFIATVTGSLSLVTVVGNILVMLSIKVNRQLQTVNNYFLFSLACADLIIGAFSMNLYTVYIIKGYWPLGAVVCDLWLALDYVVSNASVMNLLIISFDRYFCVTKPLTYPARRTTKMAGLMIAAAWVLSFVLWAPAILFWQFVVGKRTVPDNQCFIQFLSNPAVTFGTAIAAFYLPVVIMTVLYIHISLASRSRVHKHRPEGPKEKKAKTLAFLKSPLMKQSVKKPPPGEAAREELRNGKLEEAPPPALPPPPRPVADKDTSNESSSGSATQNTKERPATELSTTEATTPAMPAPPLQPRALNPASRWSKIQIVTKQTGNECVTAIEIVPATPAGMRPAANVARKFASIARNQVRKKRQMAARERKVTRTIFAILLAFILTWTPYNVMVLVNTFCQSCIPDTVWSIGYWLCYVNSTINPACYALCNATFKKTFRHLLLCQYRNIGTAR
Sequence of Dual specificity protein phosphatase 6 (Homo sapiens) (Q16828 whole entry, looked up): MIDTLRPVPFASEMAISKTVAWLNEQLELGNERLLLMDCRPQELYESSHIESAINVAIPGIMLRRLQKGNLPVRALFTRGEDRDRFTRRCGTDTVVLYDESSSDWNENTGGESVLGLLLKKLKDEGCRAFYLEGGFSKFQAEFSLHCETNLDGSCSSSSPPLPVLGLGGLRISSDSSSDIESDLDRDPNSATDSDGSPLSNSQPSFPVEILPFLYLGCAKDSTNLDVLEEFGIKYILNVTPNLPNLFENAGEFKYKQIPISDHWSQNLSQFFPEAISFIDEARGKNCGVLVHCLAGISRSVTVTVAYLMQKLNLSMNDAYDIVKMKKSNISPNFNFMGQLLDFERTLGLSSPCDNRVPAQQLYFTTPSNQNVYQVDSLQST

SMILES	cell count [1]	inhibition [1]	inhibition of aggregation [2]	nuclei count [2]	nuclei count [3]	fluorescence slope [4]	NADPH fluorescence slope [5]	fluorescence slope [6]	inhibition [7]	inhibition [8]	inhibition [3]	z-score ([9]; measured here: cell density z-score)	z-score ([9]; measured here: nuclear c-Myc green intensity z-score)	z-score ([9]; measured here: nuclear pErk red intensity z-score, stronger effect = higher value)	inhibition [10]	slope [11]
O=C(Nc1ccc2c(c1)OCO2)C1CCCN1C(=O)Nc1ccccc1F (stereo not given)	432	9% (inactive)	-11.8% (inactive)	98.2%	135%	-0.418 (inactive)	3.8e-05 (inactive)	0.0058 (inactive)	16.1% (inactive)	24.2% (inactive)	–	–	–	–	–	–
COc1ccc(C2C(C(C)=O)=C(C)N=c3s/c(=C\c4ccc5c(c4)OCO5)c(=O)n32)c(OC)c1 (stereo not given)	340	-19.3% (inactive)	12.7% (inactive)	118%	115%	-0.568 (inactive)	-1.5e-05 (inactive)	0.00431 (inactive)	-6% (inactive)	20.7% (inactive)	3.3% (inactive)	–	–	–	–	–
CCOC(=O)c1ccc(COC(=O)CCc2nc3ccccc3[nH]c2=O)o1	410	10.6% (inactive)	-18.4% (inactive)	108%	147%	-0.546 (inactive)	1.7e-05 (inactive)	0.00556 (inactive)	15.9% (inactive)	18.3% (inactive)	–	–	–	–	–	–
COC(=O)c1c(C(=O)OC)n(CCCN)c2ccc(C)cc12	434	10.9% (inactive)	1.8% (inactive)	100%	152%	-0.495 (inactive)	-7.5e-06 (inactive)	0.00606 (inactive)	20.6% (inactive)	34% (inactive)	–	–	–	–	–	–
COc1cccc(CN(C)CC(=O)NC(=O)NCc2ccco2)c1	608	2.7% (inactive)	-3.5% (inactive)	101%	180%	-0.49 (inactive)	2.9e-05 (inactive)	0.00617 (inactive)	-13.4% (inactive)	-18.8% (inactive)	-58.6% (inactive)	–	–	–	–	–
CC(C)(C)c1cc(C(=O)O)nn1-c1ccccc1	446	2.5% (inactive)	2.7% (inactive)	94.2%	130%	-0.482 (inactive)	-3.8e-05 (inactive)	0.00539 (inactive)	15.1% (inactive)	24.6% (inactive)	–	–	–	–	–	–
Cc1cccn2cc(-c3ccccc3)nc12	394	1.7% (inactive)	-5.2% (inactive)	103%	89.3%	-0.557 (inactive)	-1.4e-05 (inactive)	0.00519 (inactive)	2.94% (inactive)	-39.3% (inactive)	-36.2% (inactive)	–	–	–	–	–
COc1ccc(CCNC(=O)C2CCN(Cc3nc(-c4cccc(Cl)c4)oc3C)CC2)cc1OC	400	6% (inactive)	17.8% (inactive)	94.3%	86.6%	-0.584 (inactive)	-1.7e-05 (inactive)	0.00471 (inactive)	6.77% (inactive)	-17.9% (inactive)	-12.2% (inactive)	–	–	–	–	–
COc1ccc(N2CCN(c3oc(COc4ccccc4)nc3C#N)CC2)cc1	449	9.4% (inactive)	-7.4% (inactive)	102%	155%	-0.602 (inactive)	-9.8e-06 (inactive)	0.00622 (inactive)	10.1% (inactive)	3.38% (inactive)	–	–	–	–	–	–
O=c1c(-c2ccc(F)cc2)coc2c3c(ccc12)OCCO3	337	0.7% (inactive)	14.4% (inactive)	131%	124%	-0.501 (inactive)	-0.000205 (inactive)	0.00582 (inactive)	-29.6% (inactive)	-86.4% (inactive)	-65.5% (inactive)	–	–	–	–	–
O=C(NC1CCCC1)c1cc(-c2cccs2)on1	443	-5.1% (inactive)	-2.2% (inactive)	99.3%	105%	-0.441 (inactive)	-2.8e-06 (inactive)	0.00483 (inactive)	-40.4% (inactive)	-146% (inactive)	16.1% (inactive)	–	–	–	–	–
COc1ccc(OC)c(NC(=O)C2CCN(c3cc(-c4ccccc4)nc4ncnn34)CC2)c1	449	2.1% (inactive)	17% (inactive)	95%	150%	-0.528 (inactive)	1.4e-05 (inactive)	0.00653 (inactive)	15% (inactive)	15.1% (inactive)	–	–	–	–	–	–
CC(C)[N+]1(C)[C@@H]2CC[C@H]1CC(OC(=O)C(CO)c1ccccc1)C2 (stereo not given in full)	466	-3.8% (inactive)	–	–	94.7%	-0.497 (inactive)	-5.7e-05 (inactive)	–	-5.72% (inactive)	28.4% (inactive)	-89.2% (inactive)	1.04	-0.0729	-1.49	25.7% (inactive)	0.00449 (inactive)
COCCN1C(=O)C(=O)/C(=C(/O)c2ccc(OC(C)C)cc2)C1c1cccnc1 (stereo not given)	644	-4.7% (inactive)	-7.9% (inactive)	116%	104%	-0.422 (inactive)	-1.5e-05 (inactive)	0.00536 (inactive)	17.3% (inactive)	19.8% (inactive)	19.8% (inactive)	–	–	–	–	–
